Here are results for 20 compounds from PubChem BioAssay (NCATS).

Structures are written as SMILES. “And” between values parts separate entries of the source, which are not always exact repeats. Equal values may be shown once. Records with an inconclusive call do not appear. The source made the active and inactive calls. Calls follow the shape of the dose curve; as a rule, active = well fitted curve in the direction sought with a large enough effect; inconclusive = small, poorly fitted or top-dose-only effect, or another doubt; inactive = no such curve, though single readings can be large; an effect the other way counts as inactive or inconclusive.

Test [1] can be described thus: Quantitative highthroughput screen to assess conditional lethalithy of NOMO1 cells grown in RPMI1640 with untreated serum (RPMI+s) (AID 1963876). Also: nearly all actives have a fitted effect of over 35% in size. Also: potency is read from the fitted curve at half-maximal effect.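 As to viability: 100% = DMSO wells and 0% = empty wells without cells.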 The note with it: NOMO1 AML cells in RPMI+serum, CellTiter-Glo viability, 48 h; series mostly up to 45.8 µM. Put shortly:
(§1)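 Each medium arm—HPLM with 10% dialyzed FBS, or RPMI1640 with 5 mM glucose and 10% untreated or dialyzed FBS—was screened against an 11-point, 3-fold compound titration for 48 h at 37 °C, with CellTiter-Glo luminescence as endpoint.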
A general note: In ATP-based viability assays light output follows the ATP content of the culture.

Test [2] in a line: Quantitative highthroughput screen to assess conditional lethalithy of NOMO1 cells grown in RPMI1640 with dialyzed fetal bovine serum (RPMI+ds) (AID 1963877). Also: nearly all actives have a fitted effect of over 30% in size. Also: potency is read from the fitted curve at half-maximal effect.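 As to viability: 100% = DMSO control wells and 0% = empty wells.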 The note with it: NOMO1 in RPMI+dialyzed FBS viability, ATP luminescence, 48 h; series mostly up to 45.8 µM. Put shortly:
as §1

The nature of test [3]: Quantitative highthroughput screen to assess conditional lethalithy of NOMO1 cells grown in Human Plasma-Like Medium with dialyzed fetal bovine serum (HPLM+ds) (AID 1963878). Also: nearly all actives have a fitted effect of over 35% in size. Also: potency is read from the fitted curve at half-maximal effect.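 As to viability: 100% = DMSO wells and 0% = empty wells on each plate.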 The note with it: NOMO1 AML cells in HPLM+ds, CellTiter-Glo viability, 48 h; series mostly up to 45.8 µM. Put shortly:
as §1

The nature of test [4]: Quantitative highthroughput screen to assess conditional lethalithy of P12 Ichikawa cells grown in Human Plasma-Like Medium with dialyzed fetal bovine serum (HPLM+ds) (AID 1963879). Also: nearly all actives have a fitted effect of over 35% in size. Also: potency is read from the fitted curve at half-maximal effect. The note with it: ATP luminescence, 48 h; Potency: viability; series mostly up to 45.8 µM. Put shortly:
as §1

The nature of test [5]: Quantitative highthroughput screen to assess conditional lethalithy of P12 Ichikawa cells grown in RPMI1640 with untreated serum (RPMI+s) (AID 1963881). Also: nearly all actives have a fitted effect of over 35% in size. Also: potency is read from the fitted curve at half-maximal effect.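 As to viability: 100% = DMSO wells and 0% = empty wells without cells.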 Particulars: ATP luminescence, 48 h; Potency: viability; series mostly up to 45.8 µM. Put shortly:
as §1

Test [6] can be described thus: Quantitative highthroughput screen to assess conditional lethalithy of SEM cells grown in Human Plasma-Like Medium with dialyzed fetal bovine serum (HPLM+ds) (AID 1963882). Also: nearly all actives have a fitted effect of over 35% in size. Also: potency is read from the fitted curve at half-maximal effect. Particulars: SEM B-ALL cells in HPLM+ds, CellTiter-Glo viability, 48 h; series mostly up to 45.8 µM. Put shortly: as §1
A short description of test [7]: Quantitative highthroughput screen to assess conditional lethalithy of SEM cells grown in RPMI1640 with unreated serum (RPMI+s) (AID 1963883). Also: nearly all actives have a fitted effect of over 35% in size. Also: potency is read from the fitted curve at half-maximal effect.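 As to viability: 100% = DMSO wells and 0% = empty wells without cells.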 Particulars: SEM B-ALL cells, CellTiter-Glo viability, 48 h; series mostly up to 45.8 µM. In outline:
as §1

The nature of test [8]: Quantitative highthroughput screen to assess conditional lethalithy of SEM cells grown in RPMI1640 with dialyzed fetal bovine serum (RPMI+ds) (AID 1963884). Also: nearly all actives have a fitted effect of over 35% in size. Also: potency is read from the fitted curve at half-maximal effect.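 As to viability: 100% = DMSO control wells and 0% = empty wells without cells.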 Particulars: SEM B-ALL cells, RPMI+dialyzed FBS, CellTiter-Glo viability, 48 h; series mostly up to 45.8 µM. Put shortly:
as §1

Test [9] is described as follows: Quantitative highthroughput screen to assess conditional lethalithy of P12 Ichikawa cells grown in RPMI1640 with dialyzed fetal bovine serum (RPMI+ds) (AID 1963880). The note with it: ATP luminescence, 48 h; Potency: P12-Ichikawa viability; series mostly up to 45.8 µM. In outline: as §1
A short description of test [10]: Cellular viability qHTS for adrenocortical cancer (ACC) cell line SW-13 (AID 1963989). Also: nearly all actives have a fitted effect of over 65% in size. Also: potency is read from the fitted curve at half-maximal effect.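 As to activity (max response): cells grown in serum-free medium with ITS supplement; % is scaled to controls: 0 for no effect and ±100 for the full control effect.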 The note with it: SW-13 ACC cells viability, CellTiter-Glo, 48 h; activity (max response): stronger effect = lower value. Put shortly: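 IC50 and maximal-response values come from four-parameter logistic fits of titration data. SW-13 cells in serum-free medium received compounds (up to 46 uM final) for 48 h before CellTiter-Glo luminescence.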

A short description of test [11]: Cellular viability qHTS for adrenocortical cancer (ACC) cell line NCI-H295R (AID 1963990). Also: nearly all actives have a fitted effect of over 60% in size. Also: potency is read from the fitted curve at half-maximal effect. Particulars: CellTiter-Glo ATP luminescence, 48 h; series mostly up to 46.1 µM. Put shortly:
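Adrenocortical carcinoma cells, suspended at 300 000 cells/mL in serum-free DMEM plus ITS, rested overnight before pin transfer of compound. After two days' incubation, ATP-dependent luminescence was recorded and curve-fitted.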
For orientation: qHTS replaces the single test concentration by a dilution series.

As to `CCOC(=O)N1CCN([N+]([O-])=NOc2cc(ON=[N+]([O-])N3CCN(C(=O)OCC)CC3)c([N+](=O)[O-])cc2[N+](=O)[O-])CC1`, the Potency result in test [1], in test [2], in [3], in test [4], in test [5] and in [6] was “inactive” throughout. Moreover, the Potency entry in [7] and in test [8] was “inactive” in each case.
With `O=C(O)C(=O)Nc1cccc(C2=NN=N[N]2)c1`, the Potency result in test [1], in test [2], in test [3], in [4], in [9] and in test [8] was “inactive” in each case.
Regarding `CC(C)(O)CC[C@@H](O)[C@](C)(O)[C@H]1CC[C@@]2(O)C3=CC(=O)[C@@H]4C[C@@H](O)[C@@H](O)C[C@]4(C)[C@@H]3CC[C@]12C`, the Potency entry in [1], in [2], in test [3], in test [4], in test [5] and in test [6] was “inactive” throughout. For the same compound, the Potency entry in test [7] and in test [8] was “inactive” in each case.
As to `C[C@]12CCC3c4ccc(O)cc4CCC3C1CCC2=O` (some centres undefined), the Potency entry in test [1], in test [2], in [3], in test [4], in test [5] and in test [7] was “inactive” in each case. The Potency result in [11] is “inactive”. The activity (max response) in test [10] was -21% (inactive).
Turning to `Cn1cc(C=CC(=O)c2cccc(F)c2)cc1C=CC(=O)NO`, the Potency entry in [1], in test [2], in [3], in [4], in test [5] and in [6] was “inactive” throughout. In addition, the Potency entry in test [7] and in test [8] was “inactive” each time.
In the case of `CC(=O)N1CCN(c2ccc(OCc3nn(C)c(C)c3-c3cccc4c(CCCOc5cccc6ccccc56)c(C(=O)O)n(Cc5cccnc5)c34)cc2)CC1`, the Potency was 1.66 µM (active) in test [1]; 2.64 µM (active) in test [2]; 2.35 µM (active) in test [3]; 10.5 µM (active) in [4]; 10.5 µM (active) in test [5]. For the same compound, the Potency entry in test [6] and in test [8] was “inactive” throughout.
For `CC1(C)SCCN(S(=O)(=O)c2ccc(OCC#CCO)cc2)[C@@H]1C(=O)NO`, the Potency result in [1], in test [2], in [3], in [4], in [6] and in test [7] was “inactive” each time. For the same compound, the Potency entry in [8] was “inactive”.
For the compound `Cc1oncc1C(=O)Nc1ccc(C(F)(F)F)cc1`, the Potency entry in test [1], in [2], in test [3], in test [4], in [5] and in test [6] was “inactive” each time. The Potency entry in test [7] and in test [11] was “inactive” each time. In addition, the activity (max response) in [10] is -12.3% (inactive) and -17.5% (inactive).
In the case of `C[C@H]1[C@H](NC(=O)C(=NOC(C)(C)C(=O)O)c2csc(N)n2)C(=O)N1S(=O)(=O)O`, the Potency entry in test [1], in [2], in test [3], in test [4], in [5] and in [6] was “inactive” in each case. In [7], the Potency result is “inactive”.
As to `Cc1cccc(N(C)C(=S)Oc2ccc3ccccc3c2)c1`, the Potency entry in test [1], in [2], in [3], in test [4], in test [5] and in test [6] was “inactive” each time. Further, the Potency result in test [7], in test [8] and in test [11] was “inactive” in each case. For the same compound, the activity (max response) in test [10] is 2.38% (inactive).
`Cn1cc(C=C2C(=O)Nc3cccnc32)c2ccccc21`: the Potency in test [1] was 7.43 µM (active); in test [2] it was 9.35 µM (active); in [4], 9.35 µM (active); in test [5], 23.5 µM (active). Also, the Potency result in test [3] is “inactive”.
Consider `O=C(c1ccc(F)c(F)c1Nc1ccc(I)cc1F)N1CC(O)([C@H]2CCCCN2)C1`, for which the Potency in test [1] is 0.743 µM (active); in test [2], 0.743 µM (active); in test [3], 0.526 µM (active); in [4] it was 8.33 µM (active). For the same compound, the Potency result in [6] is “inactive”.
Take `CCCCN1CCC(CNC(=O)c2c3n(c4ccccc24)CCCO3)CC1`: the Potency result in test [1], in [2], in [3] and in test [8] was “inactive” each time. Moreover, the Potency is 18.7 µM (active) in [4] and 16.6 µM (active) in test [5].
With `COc1ccc2cc([S+]([O-])Cc3ncc(C)c(OC)c3C)nc2c1`, the Potency result in [1], in test [2], in [3], in [4], in [5] and in [7] was “inactive” in each case. The Potency in test [8] was 0.935 µM (active).
As for `O=Nc1c(-c2c(O)[nH]c3cc(Br)ccc23)[nH]c2ccccc12`, the Potency is 14.8 µM (active) in test [1]; 10.5 µM (active) in test [2]; 5.9 µM (active) in test [3]; 4.18 µM (active) in test [4]; 4.69 µM (active) in [5]; 0.833 µM (active) in test [6]. Further, the Potency was 0.743 µM (active) in test [7], 0.833 µM (active) in test [8], 11.2 µM (active) in test [10] and 10 µM (active) in [11].
On to `CN1CC(=O)N2C(Cc3c([nH]c4ccccc34)[C@H]2c2ccc3c(c2)OCO3)C1=O` (some centres undefined), for which the Potency result in [1], in test [2], in test [3], in test [4], in test [6] and in [7] was “inactive” each time. The Potency entry in test [8] is “inactive”.
As for `CN1[C@H]2CC[C@H]1CC(OC(=O)c1c[nH]c3ccccc13)C2` (some centres undefined), the Potency result in test [1], in test [2], in [3], in test [4], in test [5] and in [6] was “inactive” each time. The Potency result in test [7] and in test [8] was “inactive” in each case.
Regarding `O=c1c(O)c(-c2ccc(O)cc2)oc2cc(O)cc(O)c12`, the Potency entry in test [1], in [2], in test [3], in test [4], in test [9] and in [6] was “inactive” each time. For the same compound, the Potency entry in [11] is “inactive”. The activity (max response) in test [10] was -9.76% (inactive).
Turning to `CCCCCCOC(=O)N=C(N)c1ccc(NCc2nc3cc(C(=O)N(CCC(=O)OCC)c4ccccn4)ccc3n2C)cc1`, the Potency is 26.4 µM (active) in test [1], 26.4 µM (active) in test [2] and 20.9 µM (active) in test [3]. Also, the Potency entry in [4], in test [6], in test [7] and in test [8] was “inactive” throughout.
As to `CC(=O)N[C@@H]1[C@H](O[C@@H]2c3ccc(c(Cl)c3)Oc3cc4cc(c3O[C@H]3O[C@H](CO)[C@@H](O)[C@H](O)[C@H]3NC(=O)CCCCCCCC(C)C)Oc3ccc(cc3Cl)C[C@H]3NC(=O)[C@H](N)c5ccc(O)c(c5)Oc5cc(O)cc(c5)[C@H](NC3=O)C(=O)N[C@H]4C(=O)N[C@H]3C(=O)N[C@@H]2C(=O)N[C@@H](C(=O)O)c2cc(O)cc(O[C@H]4O[C@H](CO)[C@@H](O)[C@H](O)[C@H]4O)c2-c2cc3ccc2O)O[C@H](CO)[C@@H](O)[C@@H]1O`, the Potency result in test [1], in test [2], in test [3], in test [4], in [5] and in [6] was “inactive” in each case. For the same compound, the Potency result in test [7] and in [8] was “inactive” throughout.
